Records with an inconclusive call do not appear. Values without a mark were called inactive. Calls follow the shape of the dose curve; as a rule, active = well fitted inhibition curve with a large enough effect; inconclusive = small, poorly fitted or top-dose-only effect; inactive = flat fitted curve, though single readings scatter.

The results in this text go back to PubChem BioAssay (NCATS).
% is scaled to controls: 0 for no effect and ±100 for the full control effect.

The nature of one test: Drug repurposing screens with cells derived from glioblastoma tumor samples (AID 1345199). Also: nearly all actives have a fitted effect of over 40% in size. The conditions noted are these: GBM patient neurospheres viability, ATP luminescence, 48 h; at 45.9 µM (top of the series); tumour line B. An outline of the steps: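 Primary testing used CD133+ neurospheres from four GBM patients, seven concentrations, 48 h exposure and ATP-based viability; confirmation added three slower-growing patient lines.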
For `CC(CCc1ccc(O)cc1)NCC(O)c1ccc(O)cc1` (centres undefined), the activity, negative = cell killing was 1.78%.
The same measure, in the same setting: the value for `O=C(/C=C/c1cccc(F)c1)NC1CC1` was -18.1%; that for `CC[C@H]1NC(=O)[C@@H](NC(=O)c2ncccc2O)[C@@H](C)OC(=O)[C@H](c2ccccc2)NC(=O)[C@@H]2CC(=O)CCN2C(=O)[C@H](Cc2ccccc2)N(C)C(=O)[C@@H]2CCCN2C1=O` was -1.4%.
For `C[Se]CC[C@H](N)C(=O)O`, the activity, negative = cell killing was -12.9%.
The same measure, in the same setting: the value for `CC(C)(C)C(=O)OCC(=O)[C@H]1CC[C@H]2[C@@H]3CCC4=CC(=O)CC[C@]4(C)[C@H]3CC[C@]12C` was -7.01%; that for `NC(=O)[C@@H]1C[C@]2(NC(=O)NC2=O)c2cc(F)ccc2O1` was -9.48%.
For the compound `Cc1cc(=O)c(C(=O)N[C@@H](C(=O)N[C@@H]2C(=O)N3C(C(=O)O)=C(CSc4nnnn4C)CS[C@H]23)c2ccc(O)cc2)c[nH]1`, the activity, negative = cell killing is -7.34%.
The same measure, in the same setting: the value for `FC(F)(F)COCC(F)(F)F` was -8.9%; that for `O=C(OC[C@H]1O[C@](O)(COC(=O)c2cccnc2)[C@@H](OC(=O)c2cccnc2)[C@@H]1OC(=O)c1cccnc1)c1cccnc1` was -19%; that for `Cc1ncc(COP(=O)(O)O)c(CN)c1O` was -10.4%.
The same measure, in the same setting: next, `O=C(O)/C=C/C(=O)Nc1ccc(S(=O)(=O)Nc2nccs2)cc1`: -4.39%.
Same read-out and setting: next, `CCN(CC)C(=O)[C@]1(c2ccccc2)C[C@@H]1CN`: -4.91%; `O=S(=O)(O)CCCS(=O)(=O)O`: -8.81%.
Regarding `O=C(O)COc1ccccc1/C=N/NC(=O)c1ccncc1`, the activity, negative = cell killing is -7.55%.
Still for that read-out and setting: the value for `COc1ccc(/C=N/NC(=O)c2ccncc2)c(C(=O)O)c1OC` was -18.2%.
The same measure, in the same setting: next, `NC(=O)Oc1ccc(Cc2ccccc2)cc1`: -5.11%; `Cc1nc(NS(=O)(=O)c2ccc(N)cc2)nc(C)c1Br`: -13%; `COc1ccc2cc([C@H](C)CO)ccc2c1`: -14.5%.
`c1ccc2c(c1)OCC(CN1CCCCC1)O2` (centres undefined): the activity, negative = cell killing was 0.315%.
The same measure, in the same setting: the value for `CCCCCCCCCCCCCCCCCCCCCC(=O)Nc1ccn([C@@H]2O[C@H](CO)[C@@H](O)[C@@H]2O)c(=O)n1` was -14.5%.
With `CC(=O)N[C@@H]([C@@H](O)[C@H](O)[C@H](O)CO)[C@@H](O)CC(=O)C(=O)O`, the activity, negative = cell killing is -12%.
Same read-out and setting: the value for `C[C@H](O)CN(C)C` was -3.73%.
Same read-out and setting: next, `COc1ccc(/C=C/C(=O)O)cc1`: 6.24%; `CC1=C[C@H](O)CC(C)(C)[C@H]1/C=C/C(C)=C/C=C/C(C)=C/C=C/C=C(C)/C=C/C=C(C)/C=C/C1=C(C)C[C@@H](O)CC1(C)C`: -18.9%.
The same measure, in the same setting: the value for `O=C1CC[C@@H](C(=O)N[C@H]2C[C@@H]2c2ccccc2)N1` was -8.87%; that for `CCOC(=O)c1c[nH]c2cc(OCC(C)C)c(OCC(C)C)cc2c1=O` was -9.16%; that for `CO/N=C(\C(=O)N[C@@H]1C(=O)N2C(C(=O)[O-])=C(C[n+]3cccc4c3CCC4)CS[C@H]12)c1csc(N)n1` was -11.7%.
Regarding `CC12CCC(C1)C(C)(C)C2=O` (centres undefined), the activity, negative = cell killing was -4.04%.
Same read-out and setting: the value for `C[C@@H](O)[C@H]1C(=O)N2C(C(=O)[O-])=C(SC3Cn4cnc[n+]4C3)[C@H](C)[C@H]12` (some centres undefined) was -14.6%.

Still in this test, the particulars now being: GBM patient neurospheres viability, ATP luminescence, 48 h; at 45.9 µM (top of the series); tumour line D.
For the compound `CC(CCc1ccc(O)cc1)NCC(O)c1ccc(O)cc1` (centres undefined), the activity, negative = cell killing was 4.34%.
The same measure, in the same setting: the value for `O=C(/C=C/c1cccc(F)c1)NC1CC1` was -4.02%; that for `CC[C@H]1NC(=O)[C@@H](NC(=O)c2ncccc2O)[C@@H](C)OC(=O)[C@H](c2ccccc2)NC(=O)[C@@H]2CC(=O)CCN2C(=O)[C@H](Cc2ccccc2)N(C)C(=O)[C@@H]2CCCN2C1=O` was 17.7%; that for `C[Se]CC[C@H](N)C(=O)O` was -0.664%.
As for `CC(C)(C)C(=O)OCC(=O)[C@H]1CC[C@H]2[C@@H]3CCC4=CC(=O)CC[C@]4(C)[C@H]3CC[C@]12C`, the activity, negative = cell killing is -7.34%.
With `NC(=O)[C@@H]1C[C@]2(NC(=O)NC2=O)c2cc(F)ccc2O1`, the activity, negative = cell killing was 3.75%.
The same measure, in the same setting: the value for `Cc1cc(=O)c(C(=O)N[C@@H](C(=O)N[C@@H]2C(=O)N3C(C(=O)O)=C(CSc4nnnn4C)CS[C@H]23)c2ccc(O)cc2)c[nH]1` was 13%.
On the same count and under the same terms, the value for `FC(F)(F)COCC(F)(F)F` was -17.5%; that for `O=C(OC[C@H]1O[C@](O)(COC(=O)c2cccnc2)[C@@H](OC(=O)c2cccnc2)[C@@H]1OC(=O)c1cccnc1)c1cccnc1` was -0.117%; that for `Cc1ncc(COP(=O)(O)O)c(CN)c1O` was -17.3%.
On to `O=C(O)/C=C/C(=O)Nc1ccc(S(=O)(=O)Nc2nccs2)cc1`, for which the activity, negative = cell killing was -8.87%.
The same measure, in the same setting: next, `CCN(CC)C(=O)[C@]1(c2ccccc2)C[C@@H]1CN`: -13.9%.
As for `O=S(=O)(O)CCCS(=O)(=O)O`, the activity, negative = cell killing is -10.4%.
On the same count and under the same terms, next, `O=C(O)COc1ccccc1/C=N/NC(=O)c1ccncc1`: 5.85%; `COc1ccc(/C=N/NC(=O)c2ccncc2)c(C(=O)O)c1OC`: 8.03%; `NC(=O)Oc1ccc(Cc2ccccc2)cc1`: -13.8%.
Still for that read-out and setting: the value for `Cc1nc(NS(=O)(=O)c2ccc(N)cc2)nc(C)c1Br` was -4.79%; that for `COc1ccc2cc([C@H](C)CO)ccc2c1` was 4.49%; that for `c1ccc2c(c1)OCC(CN1CCCCC1)O2` (centres undefined) was -10.7%.
On the same count and under the same terms, the value for `CCCCCCCCCCCCCCCCCCCCCC(=O)Nc1ccn([C@@H]2O[C@H](CO)[C@@H](O)[C@@H]2O)c(=O)n1` was -7.79%; that for `CC(=O)N[C@@H]([C@@H](O)[C@H](O)[C@H](O)CO)[C@@H](O)CC(=O)C(=O)O` was -21.2%.
For the compound `C[C@H](O)CN(C)C`, the activity, negative = cell killing was -16.1%.
Still for that read-out and setting: the value for `CCCCCCCCCCCCCCCCCCOCC(COP(=O)([O-])OCC[N+](C)(C)C)OC` (centres undefined) was -24.7%.
Same read-out and setting: next, `COc1ccc(/C=C/C(=O)O)cc1`: -5.33%; `CC1=C[C@H](O)CC(C)(C)[C@H]1/C=C/C(C)=C/C=C/C(C)=C/C=C/C=C(C)/C=C/C=C(C)/C=C/C1=C(C)C[C@@H](O)CC1(C)C`: -21.1%; `O=C1CC[C@@H](C(=O)N[C@H]2C[C@@H]2c2ccccc2)N1`: -2.23%.
Still for that read-out and setting: the value for `CCOC(=O)c1c[nH]c2cc(OCC(C)C)c(OCC(C)C)cc2c1=O` was -17.4%; that for `CO/N=C(\C(=O)N[C@@H]1C(=O)N2C(C(=O)[O-])=C(C[n+]3cccc4c3CCC4)CS[C@H]12)c1csc(N)n1` was -9.09%; that for `CC12CCC(C1)C(C)(C)C2=O` (centres undefined) was -4.98%.
For the compound `C[C@@H](O)[C@H]1C(=O)N2C(C(=O)[O-])=C(SC3Cn4cnc[n+]4C3)[C@H](C)[C@H]12` (some centres undefined), the activity, negative = cell killing is -27.3%.
